About 8,800 targets were measured; listed, in parts, are those with a hit and a random draw of the rest. About 0.5% of all pairs of compound and target were hits. A number with no mark means an inactive call.
Columns and labels:
Experiment in all cases: log2 fold change, soluble protein after heating vs DMSO (PISA); higher = thermal stabilisation; K562 lysate, 10 uM; active = over 0.2 and 3.5 SD of the protein, either way, in both replicates (recomputed)
[1] = compound: C#Cc1cccc(Nc2ncnc3cc(OCCOC)c(OCCOC)cc23)c1 [erlotinib]
Outline: (§1)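 To prepare the extract, K562 pellets were dounce-homogenised in PBS pH 7.4 with 1 mM MgCl2, giving crude material at 1 mg/mL protein. This was treated with 10 μM compound for 30 min, then heated in aliquots for 3 min over 48°C-58°C before pooling and addition of NP-40 to 0.5% at 4°C. Centrifugation at 21,000xg for 90 min left soluble protein in the supernatant, which TMTpro 16plex LC-MS/MS quantified with equalised channel sums. Results are log-two fold changes in thermal stability compared with solvent controls, from duplicates.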

[2] = compound: C/C(=N\NC(=O)C1=CC(=CC=C1)S(=O)(=O)N2CCOCC2)/C3=C(C=CC(=C3)Cl)O
Outline: as §1

[3] = compound: C1=CC(=CC=C1C2=NC3=C(N2)C=C(C=C3)C(=O)N)OC4=CC=C(C=C4)Cl
Outline: as §1

[4] = compound: C1=CC2=C(C=CC(=C2)/C=C\3/C(=O)NC(=NCC4=CC=CS4)S3)N=C1
Outline: as §1

[5] = compound: C1=CC2=NC=CN=C2C=C1/C=C/3\C(=O)NC(=O)S3
Outline: as §1

[6] = compound: C1=CC=C(C=C1)C2=NC(=C(N2)C3=CC=NC=C3)C4=CC(=C(C=C4)Cl)O
Outline: as §1

[7] = compound: C1CCN(C1)C(=O)NC2=CC=CC(=C2)NC3=NC=C(C(=N3)NCCC4=CN=CN4)Br
Outline: as §1

[8] = compound: C1CN(CCC1(CC2=CC=C(C=C2)Cl)N)C3=NC=NC4=C3C=CN4
Outline: as §1

[9] = compound: C1COCCN1CCN2C3=CC=CC=C3N=C2NC(=O)C4=CC(=CC=C4)[N+](=O)[O-] [IRAK-1-4 Inhibitor I]
Outline: as §1

[10] = compound: C=CC(=O)N1CCC[C@@H](n2nc(-c3ccc(Oc4ccccc4)cc3)c3c(N)ncnc32)C1 [ibrutinib]
Outline: as §1

[11] = compound: CC(=O)c1cnc2ccc(-c3cc(Cl)c(O)c(Cl)c3)nc2c1N[C@H]1CC[C@H](CN(C)C)CC1
Outline: as §1

[12] = compound: CC(C)(C)Cn1c(N)nc2ccc(-c3[nH]c(C(C)(C)C)nc3-c3ccc(F)cc3)nc21 [ralimetinib]
Outline: as §1

[13] = compound: CC(C)(O)CC(=O)NCCn1ccc2ncnc(Nc3ccc(Oc4cccc(C(F)(F)F)c4)c(Cl)c3)c21
Outline: as §1

[14] = compound: CC(C)C1=C2N=C(C=C(N2N=C1)NCC3=CC=CC=C3)NCCCCCCN
Outline: as §1

[15] = compound: CC1=C(C(CC(=O)N1)C2=CC=C(C=C2)C(F)(F)F)C(=O)NC3=C(C=C4C(=C3)C=NN4)F
Outline: as §1

[16] = compound: CC1=C(C2=C(C=C1)C(=O)C3=CC=CC=C3N2CCCN)C
Outline: as §1

[17] = compound: CC1=C(C=C(C=C1)NC(=O)C2=CC(=CC=C2)C(C)(C)C#N)NC3=CC4=C(C=C3)N=CN(C4=O)C
Outline: as §1

[18] = compound: CC1=C(C=C(C=C1)NC(=O)C2=CC(=CC=C2)N(C)C)NC(=O)C3=CC=C(C=C3)O
Outline: as §1

[19] = compound: CC1=CC=C(C=C1)SC2=C3C=C(SC3=CN=C2)C(=O)N
Outline: as §1

[20] = compound: C1=CC=C2C(=C1)C3=NNC4=CC=CC(=C43)C2=O
Outline: as §1

Sequence of UniProt Q9C0D2 (Q9C0D2 whole entry, looked up): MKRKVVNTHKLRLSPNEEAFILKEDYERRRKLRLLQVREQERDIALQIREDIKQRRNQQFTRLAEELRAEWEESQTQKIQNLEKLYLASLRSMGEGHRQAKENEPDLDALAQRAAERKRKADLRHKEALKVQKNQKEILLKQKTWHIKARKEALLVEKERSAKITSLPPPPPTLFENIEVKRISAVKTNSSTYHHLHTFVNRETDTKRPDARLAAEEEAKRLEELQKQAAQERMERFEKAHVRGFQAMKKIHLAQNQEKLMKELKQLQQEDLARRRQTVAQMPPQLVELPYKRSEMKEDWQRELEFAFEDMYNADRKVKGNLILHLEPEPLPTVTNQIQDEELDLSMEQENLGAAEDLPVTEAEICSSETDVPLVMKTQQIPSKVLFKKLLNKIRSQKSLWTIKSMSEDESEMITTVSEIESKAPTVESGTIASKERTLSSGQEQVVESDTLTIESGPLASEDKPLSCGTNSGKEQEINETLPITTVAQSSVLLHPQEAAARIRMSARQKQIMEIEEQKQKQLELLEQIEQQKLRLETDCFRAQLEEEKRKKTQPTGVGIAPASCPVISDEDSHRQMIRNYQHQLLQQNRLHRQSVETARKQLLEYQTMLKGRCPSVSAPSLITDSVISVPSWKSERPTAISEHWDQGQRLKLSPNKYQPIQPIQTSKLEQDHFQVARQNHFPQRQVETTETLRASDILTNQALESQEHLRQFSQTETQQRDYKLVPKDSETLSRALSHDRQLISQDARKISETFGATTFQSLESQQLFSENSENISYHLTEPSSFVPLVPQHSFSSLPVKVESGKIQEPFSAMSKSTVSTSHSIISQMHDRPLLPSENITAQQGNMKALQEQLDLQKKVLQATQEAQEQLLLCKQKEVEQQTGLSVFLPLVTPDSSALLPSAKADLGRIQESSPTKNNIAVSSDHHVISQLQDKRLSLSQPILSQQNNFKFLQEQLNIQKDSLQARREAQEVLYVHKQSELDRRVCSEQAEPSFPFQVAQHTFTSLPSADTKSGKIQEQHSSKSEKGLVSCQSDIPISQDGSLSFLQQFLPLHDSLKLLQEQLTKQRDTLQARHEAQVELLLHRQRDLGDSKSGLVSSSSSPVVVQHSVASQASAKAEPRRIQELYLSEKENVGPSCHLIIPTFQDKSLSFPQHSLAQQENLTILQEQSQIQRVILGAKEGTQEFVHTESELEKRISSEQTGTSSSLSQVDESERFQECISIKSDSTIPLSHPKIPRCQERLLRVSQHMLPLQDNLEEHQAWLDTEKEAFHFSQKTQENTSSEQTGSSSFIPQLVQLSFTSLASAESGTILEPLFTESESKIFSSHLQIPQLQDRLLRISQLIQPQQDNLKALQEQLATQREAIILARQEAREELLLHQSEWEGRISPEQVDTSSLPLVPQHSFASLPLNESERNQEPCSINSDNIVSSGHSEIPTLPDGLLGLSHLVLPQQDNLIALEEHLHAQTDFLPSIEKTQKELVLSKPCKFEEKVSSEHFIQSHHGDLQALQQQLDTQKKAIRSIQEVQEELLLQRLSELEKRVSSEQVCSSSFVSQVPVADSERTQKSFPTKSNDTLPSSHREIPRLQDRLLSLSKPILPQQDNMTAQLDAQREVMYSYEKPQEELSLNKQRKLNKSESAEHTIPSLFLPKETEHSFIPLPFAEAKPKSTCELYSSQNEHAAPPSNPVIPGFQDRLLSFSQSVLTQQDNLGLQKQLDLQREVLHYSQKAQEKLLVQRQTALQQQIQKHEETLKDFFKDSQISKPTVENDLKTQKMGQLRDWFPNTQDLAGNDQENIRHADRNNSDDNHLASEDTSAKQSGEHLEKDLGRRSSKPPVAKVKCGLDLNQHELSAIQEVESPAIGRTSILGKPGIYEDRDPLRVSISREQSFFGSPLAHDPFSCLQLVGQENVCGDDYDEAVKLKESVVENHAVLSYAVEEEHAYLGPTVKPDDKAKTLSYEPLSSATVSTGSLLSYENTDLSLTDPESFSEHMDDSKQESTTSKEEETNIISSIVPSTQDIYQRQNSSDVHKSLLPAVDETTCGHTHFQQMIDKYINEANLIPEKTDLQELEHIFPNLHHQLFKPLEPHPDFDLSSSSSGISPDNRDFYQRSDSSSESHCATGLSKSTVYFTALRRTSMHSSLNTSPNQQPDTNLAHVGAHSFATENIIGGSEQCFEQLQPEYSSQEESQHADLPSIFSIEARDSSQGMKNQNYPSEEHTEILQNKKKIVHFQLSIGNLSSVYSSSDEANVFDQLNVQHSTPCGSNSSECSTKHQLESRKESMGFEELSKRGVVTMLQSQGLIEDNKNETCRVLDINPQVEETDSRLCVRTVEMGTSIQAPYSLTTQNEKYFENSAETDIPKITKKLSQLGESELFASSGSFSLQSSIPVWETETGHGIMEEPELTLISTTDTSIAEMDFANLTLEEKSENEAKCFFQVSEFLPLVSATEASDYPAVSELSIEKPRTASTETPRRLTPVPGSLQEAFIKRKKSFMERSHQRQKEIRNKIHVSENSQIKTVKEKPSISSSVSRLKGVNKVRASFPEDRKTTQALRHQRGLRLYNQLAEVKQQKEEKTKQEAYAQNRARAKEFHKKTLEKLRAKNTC
Sequence of UniProt P13994 (P13994 whole entry, looked up): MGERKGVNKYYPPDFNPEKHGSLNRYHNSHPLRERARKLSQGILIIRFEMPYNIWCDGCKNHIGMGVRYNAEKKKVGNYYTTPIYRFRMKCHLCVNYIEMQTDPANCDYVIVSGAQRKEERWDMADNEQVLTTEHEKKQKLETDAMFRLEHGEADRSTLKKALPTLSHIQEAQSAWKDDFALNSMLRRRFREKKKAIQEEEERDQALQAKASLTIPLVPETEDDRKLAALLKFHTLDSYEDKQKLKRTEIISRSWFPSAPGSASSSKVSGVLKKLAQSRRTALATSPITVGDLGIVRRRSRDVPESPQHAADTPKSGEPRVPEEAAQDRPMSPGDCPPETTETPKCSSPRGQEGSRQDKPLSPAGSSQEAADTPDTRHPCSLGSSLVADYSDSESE
Sequence of UniProt Q9UQ88 (Q9UQ88 whole entry, looked up): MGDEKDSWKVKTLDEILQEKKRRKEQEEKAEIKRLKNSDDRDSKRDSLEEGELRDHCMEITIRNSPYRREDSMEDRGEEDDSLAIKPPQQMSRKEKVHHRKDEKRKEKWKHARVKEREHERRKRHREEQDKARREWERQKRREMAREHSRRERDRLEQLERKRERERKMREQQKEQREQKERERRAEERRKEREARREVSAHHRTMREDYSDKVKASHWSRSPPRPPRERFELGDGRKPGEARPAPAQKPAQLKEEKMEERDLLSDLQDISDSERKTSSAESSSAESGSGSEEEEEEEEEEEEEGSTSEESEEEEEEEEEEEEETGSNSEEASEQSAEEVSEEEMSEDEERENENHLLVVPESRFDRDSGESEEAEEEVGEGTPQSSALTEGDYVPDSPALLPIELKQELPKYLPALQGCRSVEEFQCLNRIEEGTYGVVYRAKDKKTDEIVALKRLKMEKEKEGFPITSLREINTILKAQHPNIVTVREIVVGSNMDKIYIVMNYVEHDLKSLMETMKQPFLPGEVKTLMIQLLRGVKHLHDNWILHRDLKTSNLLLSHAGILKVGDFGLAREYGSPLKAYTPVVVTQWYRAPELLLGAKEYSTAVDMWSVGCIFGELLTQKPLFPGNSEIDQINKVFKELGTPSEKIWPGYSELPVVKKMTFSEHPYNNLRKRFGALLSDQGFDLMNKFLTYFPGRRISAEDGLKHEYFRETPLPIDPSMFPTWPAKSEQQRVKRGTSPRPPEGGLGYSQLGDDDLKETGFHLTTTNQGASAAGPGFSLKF
Sequence of UniProt Q6ZRI6 (Q6ZRI6 whole entry, looked up): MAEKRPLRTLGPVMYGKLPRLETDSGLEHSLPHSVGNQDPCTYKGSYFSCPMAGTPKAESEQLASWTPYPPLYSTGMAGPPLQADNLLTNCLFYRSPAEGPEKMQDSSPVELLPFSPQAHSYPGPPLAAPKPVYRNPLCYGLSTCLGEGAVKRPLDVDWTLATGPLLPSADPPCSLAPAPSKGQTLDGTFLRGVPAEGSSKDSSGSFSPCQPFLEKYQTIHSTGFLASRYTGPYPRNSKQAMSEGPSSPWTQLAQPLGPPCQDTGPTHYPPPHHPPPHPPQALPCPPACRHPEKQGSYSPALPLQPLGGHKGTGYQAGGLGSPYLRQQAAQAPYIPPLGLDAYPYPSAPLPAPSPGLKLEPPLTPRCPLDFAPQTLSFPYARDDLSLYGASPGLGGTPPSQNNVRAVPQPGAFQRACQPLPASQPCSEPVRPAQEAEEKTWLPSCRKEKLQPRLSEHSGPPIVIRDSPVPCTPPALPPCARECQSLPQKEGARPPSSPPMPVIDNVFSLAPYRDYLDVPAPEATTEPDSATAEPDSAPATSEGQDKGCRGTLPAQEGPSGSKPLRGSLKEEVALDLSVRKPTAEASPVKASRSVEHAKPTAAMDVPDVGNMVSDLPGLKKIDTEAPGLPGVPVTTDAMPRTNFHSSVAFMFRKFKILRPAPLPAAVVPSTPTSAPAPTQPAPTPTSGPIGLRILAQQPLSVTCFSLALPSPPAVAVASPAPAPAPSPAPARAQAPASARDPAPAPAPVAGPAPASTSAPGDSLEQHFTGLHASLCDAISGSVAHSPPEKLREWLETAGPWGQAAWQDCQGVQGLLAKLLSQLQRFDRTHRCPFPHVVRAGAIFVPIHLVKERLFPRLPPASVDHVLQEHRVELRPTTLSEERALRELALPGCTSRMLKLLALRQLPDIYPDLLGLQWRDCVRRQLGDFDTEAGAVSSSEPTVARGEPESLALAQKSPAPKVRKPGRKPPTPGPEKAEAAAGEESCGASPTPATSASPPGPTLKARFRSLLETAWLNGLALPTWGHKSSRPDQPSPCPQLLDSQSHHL
Sequence of UniProt Q6P4H8 (Q6P4H8 whole entry, looked up): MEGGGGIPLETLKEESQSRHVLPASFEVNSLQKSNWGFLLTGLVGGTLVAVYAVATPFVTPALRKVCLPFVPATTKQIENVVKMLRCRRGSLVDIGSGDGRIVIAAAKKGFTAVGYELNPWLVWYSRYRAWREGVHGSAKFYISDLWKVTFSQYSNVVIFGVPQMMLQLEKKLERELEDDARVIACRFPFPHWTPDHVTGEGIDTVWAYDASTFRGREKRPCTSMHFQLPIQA

| Target | log2 fold change [1] | log2 fold change [2] | log2 fold change [3] | log2 fold change [4] | log2 fold change [5] | log2 fold change [6] | log2 fold change [7] | log2 fold change [8] | log2 fold change [9] | log2 fold change [10] | log2 fold change [11] | log2 fold change [12] | log2 fold change [13] | log2 fold change [14] | log2 fold change [15] | log2 fold change [16] | log2 fold change [17] | log2 fold change [18] | log2 fold change [19] | log2 fold change [20] |
| --- | --- | --- | --- | --- | --- | --- | --- | --- | --- | --- | --- | --- | --- | --- | --- | --- | --- | --- | --- | --- |
| CAMK2B (UniProt Q13554) | 0.037 | 0.086 | -0.067 | -0.039 | -0.068 | -0.069 | 0.011 | -0.034 | 0.087 | 0.092 | 0.023 | 0.028 | 0.045 | 0.075 | -0.035 | -0.018 | -0.005 | 0.046 | -0.032 | – |
| ATXN2 (UniProt F8WB05) | 0.073 | -0.082 | 0.09 | -0.191 | -0.063 | -0.011 | -0.036 | 0.055 | -0.157 | -0.538 | -0.104 | 0 | 0.033 | 0.037 | – | 0.006 | 0.119 | -0.044 | 0.048 | -0.083 |
| ATPSCKMT (UniProt Q6P4H8) | – | – | – | – | 0 | 0.075 | -0.074 | -0.006 | -0.046 | -0.042 | – | -0.15 | 0.088 | – | – | 0.019 | -0.015 | -0.001 | – | – |
| CENPV (UniProt Q7Z7K6) | – | -0.033 | – | 0.013 | -0.093 | -0.193 | -0.037 | 0.012 | 0.013 | 0.036 | – | 0.352 | -0.235 | – | 0.182 | – | 0.121 | -0.13 | – | 0.015 |
| CEP128 (UniProt Q6ZU80) | – | -0.069 | – | 0 | -0.234 | 0.236 | -0.138 | -0.015 | -0.212 | 0.166 | – | -0.06 | -0.001 | – | – | 0.078 | – | -0.03 | – | -0.102 |
| CAPNS1 (UniProt U3KPR7) | – | – | – | – | -0.105 | – | – | – | – | 0.034 | -0.007 | – | – | – | 0.155 | – | – | – | 0.099 | – |
| CHD9 (UniProt Q3L8U1) | -0.046 | 0.169 | -0.167 | 0.191 | – | 0.043 | – | – | 0.016 | – | – | -0.117 | -0.147 | -0.074 | 0.212 | 0.038 | -0.031 | -0.023 | – | -0.059 |
| CDKL5 (UniProt O76039) | – | -0.216 | – | -0.08 | – | – | 0.423 | 0.085 | – | – | 0.088 | – | – | – | – | -0.351 | 0.111 | – | -0.019 | 0.339 |
| CCAR2 (UniProt G3V119) | – | – | – | – | – | – | – | – | – | – | 0.017 | – | – | – | – | – | – | – | -0.047 | – |
| CHD4, A0A2R8Y521 | – | – | – | – | – | 0.259 | -0.033 | 0.261 | 0.178 | – | -0.049 | -0.175 | -0.011 | – | -0.19 | 0.191 | – | 0.228 | 0.314 | – |
| CAD (UniProt H7BZB3) | 0.126 | -0.127 | -0.28 | -0.069 | – | – | -0.035 | -0.007 | – | – | – | – | – | -0.073 | – | – | – | – | – | -0.034 |
| C15orf39 (UniProt Q6ZRI6) | -0.029 | – | 0.026 | – | -0.031 | 0.052 | 0.019 | -0.009 | 0.034 | -0.141 | – | -0.005 | -0.029 | -0.06 | 0.104 | 0.039 | -0.03 | 0.019 | – | – |
| CCDC130 (UniProt P13994) | -0.045 | – | 0.28 | – | 0.032 | -0.224 | -0.152 | -0.016 | 0.025 | -0.232 | – | 0.181 | 0.077 | -0.112 | – | – | 0.252 | 0.072 | – | – |
| C3AR1 (UniProt Q16581) | – | – | – | – | 0.145 | – | – | – | – | 0.018 | – | – | – | – | 0.001 | – | -0.074 | – | – | – |
| CAPNS1 (UniProt K7ES78) | 0.193 | -0.23 | 0.019 | -0.275 | – | -0.048 | – | – | -0.09 | – | 0.028 | 0.061 | -0.196 | -0.101 | – | 0.025 | 0.148 | -0.105 | -0.075 | 0.047 |
| BICRA (UniProt Q9NZM4) | 0.204 | – | 0.231 | – | 0.12 | 0.065 | – | – | 0.115 | -0.053 | -0.093 | -0.138 | -0.271 | 0.102 | – | -0.168 | -0.012 | -0.003 | -0.156 | – |
| BRAF, A0A2R8Y8E0 | – | -0.005 | – | 0.001 | – | – | 0.067 | -0.045 | – | – | – | – | – | – | – | – | – | – | – | 0.119 |
| CDK11A (UniProt Q9UQ88) | 0.053 | – | -0.128 | – | -0.037 | 0.027 | – | – | -0.009 | 0.022 | 0.414 (active) | 0.003 | 0.056 | -0.036 | -0.03 | -0.022 | 0.002 | 0.025 | -0.014 | – |
| CASP7 isoform 3 (UniProt P55210) | 0.104 | – | 0.008 | – | -0.086 | 0.019 | -0.013 | 0.098 | 0.241 | 0 | 0.125 | -0.118 | -0.012 | -0.123 | -0.029 | -0.161 | 0.043 | -0.124 | -0.052 | – |
| B3GALT6 (UniProt Q96L58) | 0.074 | – | -0.04 | – | 0.022 | -0.028 | – | – | -0.049 | -0.025 | – | 0.065 | 0.23 | -0.025 | – | -0.112 | -0.168 | -0.046 | – | – |
| CEP295 isoform 3 (UniProt Q9C0D2) | -0.063 | – | -0.02 | – | 0.051 | -0.092 | 0.015 | 0.111 | -0.143 | -0.182 | -0.048 | 0.005 | 0.009 | -0.019 | 0.02 | – | 0.041 | 0 | 0.053 | – |
| BAHCC1 (UniProt Q9P281) | -0.047 | 0.026 | 0.076 | -0.126 | – | – | -0.101 | -0.11 | – | – | -0.045 | – | – | -0.018 | -0.114 | -0.008 | 0.013 | – | 0.074 | -0.009 |
| CANX (UniProt D6RHJ3) | – | -0.321 | – | 0.031 | – | – | – | – | – | – | -0.013 | – | – | – | 0.021 | – | – | – | -0.008 | -0.022 |
| ATE1 (UniProt O95260) | – | – | – | – | 0.005 | – | – | – | – | 0.081 | -0.025 | – | – | – | – | – | -0.101 | – | -0.022 | – |

From the supplement of paper PMC10849652
